Potency and outcome data for nine compounds are collected here from PubChem BioAssay (Tox21).

A number with no mark means an inactive call. Results filed as inconclusive are left out. The source made the active and inactive calls. Unless noted, calls come from the whole dose curve; as a rule, active = well fitted curve in the direction sought with a large enough effect in the repeat runs; inconclusive = weak or mixed curves; inactive = no such curve, though single readings can be large; an effect the other way counts as inactive or inconclusive.

Test [1] in a line: qHTS assay to identify small molecule agonists of the sonic hedgehog signaling (Shh) pathway (AID 1259368; calls by dose curve;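 note: NIH/3T3-derived 3T3Gli1-Luc cells carrying a stable Gli1-driven firefly luciferase reporter; series mostly up to about 92 µM; nearly all actives have a fitted effect of over 15% in size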). The procedure, abridged: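 Cells of a mouse NIH/3T3 clone stably expressing luciferase under the Gli1 transcriptional response element are exposed to test chemicals for 24 hr at 37 C. Pathway activation is detected as a rise in luminescence.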
(In general: Quantitative high-throughput screening tests each substance at several concentrations.)

Test [2] in a line: qHTS assay to identify small molecule antagonists of the sonic hedgehog signaling (Shh) pathway (AID 1259369; calls by dose curve; note: nearly all actives have a fitted effect of over 45% in size; note: potency is the fitted concentration of half-maximal effect). Put shortly: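 Cells are plated and held 4hr at 37 C, compounds (DMSO) are pinned in, conditioned medium is added to stimulate the pathway, and after 24hr luciferase reagent is added for 30min before luminescence is read.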
The nature of test [3]: qHTS assay to identify small molecule agonists of the androgen receptor (AR) signaling pathway in the presence of an antagonist - cell viability counter screen (AID 1259379).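 Note: MDA-kb2 human breast cancer cells carrying an MMTV luciferase reporter; series mostly up to about 92 µM; nearly all actives have a fitted effect of over 25% in size.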 Put shortly:
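Cytotoxicity is assessed by CellTiter-Fluor in MDA-kb2 cells carrying an MMTV-driven luciferase reporter. Cells receive 3.0uM nilutamide plus compounds at 15 concentrations and incubate 16 hr at 37C without CO2 before fluorescence reading.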

A short description of test [4]: qHTS assay to identify small molecule agonists of the estrogen receptor beta (ER-beta) signaling pathway - cell viability counter screen (AID 1259380). Note: nearly all actives have a fitted effect of over 30% in size. Put shortly:
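Cytotoxicity is measured in parallel with the reporter screen: after 16 hr compound exposure at 37C and a 2 hr LiveBLAzer step, CellTiter-Glo is added to the same ER-beta-UAS-bla HEK293T wells and luminescence read after 30 min.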

Test [5] in a line: qHTS assay to identify small molecule antagonists of the estrogen receptor beta (ER-beta) signaling pathway - cell viability counter screen (AID 1259382). Note: series mostly up to about 92 µM; nearly all actives have a fitted effect of over 55% in size. The procedure, abridged: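 Cytotoxicity counter screen multiplexed with the beta-lactamase antagonist assay: GripTite HEK293T ER-beta-bla cells were treated 16 hr with test chemicals in the presence of 1nM 17-beta-estradiol, and viability was measured by CellTiter-Glo.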

Test [6] is described as follows: qHTS assay to identify small molecule agonists or antagonists of the thyroid stimulating hormone receptor (TSHR) signaling pathway - wild type cell line counter screen (AID 1259384; calls by dose curve). The procedure, abridged: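 Wild-type HEK293 cells were plated 18 h at 37 C/5% CO2, pin-dosed with compound plus Ro20-1724 medium, held 30 min at room temperature, then given cAMP-d2 and anti-cAMP-cryptate; fluorescence was read after 1 h. Fifteen concentrations, triplicate.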

The target in test [7] is Thyrotropin receptor (Homo sapiens) (UniProt P16473). Briefly: qHTS assay to identify small molecule antagonists of the thyroid stimulating hormone receptor (TSHR) signaling pathway (AID 1259385; calls by dose curve; note: nearly all actives have a fitted effect of over 20% in size). Put shortly:
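TSHR-HEK293 cells were plated and held 18 h at 37C/5% CO2, then given compound plus Ro20-1724 and stimulated with TSH at 1.5 ng/mL final. After 30 min at room temperature, cAMP was detected with cAMP-d2/anti-cAMP-cryptate (1 h) by fluorescence.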

Test [8] is described as follows: qHTS assay to identify small molecule agonists of the estrogen receptor alpha (ER-alpha) signaling pathway in the presence of an antagonist - cell viability counter screen (AID 1259386).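 Note: series mostly up to about 92 µM; cells exposed to compounds for 22 h at 37 °C before the viability read; nearly all actives have a fitted effect of over 30% in size.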 The procedure, abridged:
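Cytotoxicity was measured in parallel with the ERE-luciferase agonist screen, in the same wells. The cells were VM7Luc4E2, which endogenously express ER-alpha, and treatment was with compounds plus 10.0nM ICI-182,780 for 22hr.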

Test [9] deals with Progesterone receptor (Homo sapiens) (UniProt P06401). Put plainly: qHTS assay to identify small molecule agonists of the progesterone receptor (PR) signaling pathway (AID 1346784; calls by dose curve; note: nearly all actives have a fitted effect of over 30% in size). The procedure, abridged:
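The screen uses PR-UAS-bla HEK 293T cells in charcoal-stripped serum (2%). Compounds are applied for 16 hr at 37C after a 6 hr pre-incubation, and reporter activity is detected with a FRET beta-lactamase substrate after 2 hr at room temperature.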

The target is the same in test [10]. Put plainly: qHTS assay to identify small molecule antagonists of the progesterone receptor (PR) signaling pathway (AID 1346795; active = well fitted inhibition curve with a large enough effect in the signal ratio in the repeat runs, not every such curve was filed as active; the % refers to the signal ratio; note: potency is the fitted concentration of half-maximal effect). The procedure, abridged:
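After 6 hr plating at 37C in 2% stripped-serum medium, PR-UAS-bla HEK293T cells got compounds, then 1 nM R5020. Sixteen hours later, LiveBLAzer substrate was applied for 2 hr at room temperature and fluorescence was recorded.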

Test [11] in a line: qHTS assay to identify small molecule antagonists of the progesterone receptor (PR) signaling pathway - cell viability counter screen (AID 1346798). Note: series mostly up to about 92 µM; nearly all actives have a fitted effect of over 50% in size. The procedure, abridged:
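Viability was determined by ATP-based luminescence (CellTiter-Glo) in PR-UAS-bla HEK293T cells cultured in 2% charcoal-stripped serum and incubated 16 hr with compounds under R5020 stimulation.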

Test [12] is described as follows: qHTS assay to identify small molecule antagonists of the TGF-beta/Smad signaling pathway - cell viability counter screen (AID 1346824). Note: nearly all actives have a fitted effect of over 50% in size. Put shortly:
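SBE-bla HEK 293T cells were plated overnight at 37 C, then given compounds in DMSO plus TGF-beta1 (added as 0.25 ng/mL solution) for 5 hr. After the bla read, CellTiter-Glo was added to the same wells and luminescence read after 30 min at room temperature.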

Test [13] can be described thus: qHTS assay to identify small molecule agonists of the TGF-beta/Smad signaling pathway - cell viability counter screen (AID 1346829). Note: top concentration of the series differs between compounds; nearly all actives have a fitted effect of over 45% in size. The procedure, abridged:
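In parallel with the Smad reporter read, viability of HEK 293T cells stably carrying SBE-bla is quantified by ATP luminescence following 5 hr compound treatment.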

Test [14] in a line: qHTS assay to identify small molecule agonists of the TGF-beta/Smad signaling pathway (AID 1346859; active = well fitted activation curve with a large enough effect in the signal ratio in the repeat runs, not every such curve was filed as active; the % refers to the signal ratio; note: series mostly up to about 77 µM). Put shortly:
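Dual-wavelength fluorescence (460/530 nm emission) quantified beta-lactamase expression under the Smad binding element in HEK 293T cells following 5 hr compound treatment at 37 C.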

The target of test [15] is Thyrotropin-releasing hormone receptor (Homo sapiens) (UniProt P34981). Briefly: qHTS assay to identify small molecule antagonists of the thyrotropin-releasing hormone receptor (TRHR) signaling pathway (AID 1346877; active = well fitted inhibition curve with a large enough effect in the repeat runs, not every such curve was filed as active; note: series mostly up to about 51 µM). Put shortly:
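Antagonism is measured as suppression of the calcium response to 1 nM TRH in TRHR-HEK293 cells that have been dye-loaded for 2 h at 37 °C after overnight plating. Each compound is tested at 15 concentrations in triplicate.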

The nature of test [16]: qHTS assay to identify small molecule agonists of the progesterone receptor (PR) signaling pathway - cell viability counter screen (AID 1346799; calls by dose curve; note: nearly all actives have a fitted effect of over 45% in size). Put shortly:
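Viability was scored by ATP luminescence (CellTiter-Glo, 30 min, room temperature) in the same wells used for the reporter readout, after 16 hr compound exposure of PR-UAS-bla HEK293T cells.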

Test [17] deals with Estrogen receptor beta (Homo sapiens) (UniProt Q92731). Briefly: qHTS assay to identify small molecule agonists of the estrogen receptor beta (ER-beta) signaling pathway (AID 1259377; active = well fitted activation curve with a large enough effect in the signal ratio in the repeat runs, not every such curve was filed as active; the % refers to the signal ratio). The procedure, abridged:
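Measured by fluorescence intensity from a B/G FRET beta-lactamase substrate (2 h, room temperature) in ER-beta-UAS-bla HEK293T cells treated with DMSO-dissolved compounds for 16 hr at 37C and 5% CO2.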

Test [18] shares this target. Briefly: qHTS assay to identify small molecule antagonists of the estrogen receptor beta (ER-beta) signaling pathway (AID 1259378; active = well fitted inhibition curve with a large enough effect in the signal ratio in the repeat runs, not every such curve was filed as active; the % refers to the signal ratio; note: potency is the fitted concentration of half-maximal effect). The procedure, abridged:
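ER-beta-UAS-bla HEK293T (GripTite) cells in 2% charcoal-stripped FBS medium were preincubated 6 hr at 37C, dosed with compound, then stimulated with 1 nM E2 (final) for 16 hr; beta-lactamase reporter read by B/G FRET fluorescence after 2 hr substrate loading.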

The target of test [19] is Estrogen receptor (Homo sapiens) (UniProt P03372). Put plainly: qHTS assay to identify small molecule agonists of the estrogen receptor alpha (ER-alpha) signaling pathway in the presence of an antagonist (AID 1259383; calls by dose curve; note: nearly all actives have a fitted effect of over 15% in size; note: potency is the fitted concentration of half-maximal effect; for activation: top concentration of the series differs between compounds). Put shortly:
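Agonist-mode confirmation in the presence of the ER antagonist ICI-182,780 at 10.0nM final. Breast-derived VM7Luc4E2 reporter cells were exposed to compounds for 22hr, and ERE-driven luciferase was quantified by luminescence.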

The target of test [20] is Androgen receptor (Homo sapiens) (UniProt P10275). Put plainly: qHTS assay to identify small molecule agonists of the androgen receptor (AR) signaling pathway in the presence of an antagonist (AID 1259381; calls by dose curve; note: nearly all actives have a fitted effect of over 15% in size). The procedure, abridged:
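Agonist-mode confirmation screen: human MDA-kb2 cells stably expressing luciferase under an MMTV promoter bearing AR and GR response elements, co-treated with 3.0uM nilutamide (final). Luminescence measured after 16hr compound incubation.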

Sequence of Estrogen receptor beta (Homo sapiens) (Q92731 whole entry, looked up): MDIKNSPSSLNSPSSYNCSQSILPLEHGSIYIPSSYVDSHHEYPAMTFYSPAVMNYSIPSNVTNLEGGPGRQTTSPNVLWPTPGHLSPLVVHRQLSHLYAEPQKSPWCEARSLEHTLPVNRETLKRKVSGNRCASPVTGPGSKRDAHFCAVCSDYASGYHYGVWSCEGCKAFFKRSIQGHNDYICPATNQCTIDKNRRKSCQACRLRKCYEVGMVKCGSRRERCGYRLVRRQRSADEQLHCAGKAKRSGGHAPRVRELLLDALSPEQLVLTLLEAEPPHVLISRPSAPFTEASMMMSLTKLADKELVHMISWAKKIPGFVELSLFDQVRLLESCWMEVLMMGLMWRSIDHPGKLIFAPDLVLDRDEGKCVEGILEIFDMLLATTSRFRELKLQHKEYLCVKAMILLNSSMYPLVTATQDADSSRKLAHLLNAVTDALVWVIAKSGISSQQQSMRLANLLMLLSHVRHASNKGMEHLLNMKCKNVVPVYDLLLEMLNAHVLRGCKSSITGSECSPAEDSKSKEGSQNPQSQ
Sequence of Estrogen receptor (Homo sapiens) (P03372 whole entry, looked up): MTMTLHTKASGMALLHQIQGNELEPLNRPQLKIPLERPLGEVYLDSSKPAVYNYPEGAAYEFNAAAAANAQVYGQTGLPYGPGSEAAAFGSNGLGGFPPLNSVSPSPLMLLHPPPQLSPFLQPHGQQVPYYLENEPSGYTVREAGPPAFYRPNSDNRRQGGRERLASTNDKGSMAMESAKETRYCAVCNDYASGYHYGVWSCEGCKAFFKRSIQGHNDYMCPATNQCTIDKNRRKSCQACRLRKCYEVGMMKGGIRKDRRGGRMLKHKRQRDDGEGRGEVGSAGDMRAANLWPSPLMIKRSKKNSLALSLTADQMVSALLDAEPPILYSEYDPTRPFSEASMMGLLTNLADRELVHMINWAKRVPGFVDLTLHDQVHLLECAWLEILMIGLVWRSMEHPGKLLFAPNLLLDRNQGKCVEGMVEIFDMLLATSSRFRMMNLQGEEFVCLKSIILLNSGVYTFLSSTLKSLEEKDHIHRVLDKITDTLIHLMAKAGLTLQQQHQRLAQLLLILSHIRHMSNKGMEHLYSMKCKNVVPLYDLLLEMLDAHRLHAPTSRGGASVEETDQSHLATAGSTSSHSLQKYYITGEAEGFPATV
Sequence of Thyrotropin receptor (Homo sapiens) (P16473 whole entry, looked up): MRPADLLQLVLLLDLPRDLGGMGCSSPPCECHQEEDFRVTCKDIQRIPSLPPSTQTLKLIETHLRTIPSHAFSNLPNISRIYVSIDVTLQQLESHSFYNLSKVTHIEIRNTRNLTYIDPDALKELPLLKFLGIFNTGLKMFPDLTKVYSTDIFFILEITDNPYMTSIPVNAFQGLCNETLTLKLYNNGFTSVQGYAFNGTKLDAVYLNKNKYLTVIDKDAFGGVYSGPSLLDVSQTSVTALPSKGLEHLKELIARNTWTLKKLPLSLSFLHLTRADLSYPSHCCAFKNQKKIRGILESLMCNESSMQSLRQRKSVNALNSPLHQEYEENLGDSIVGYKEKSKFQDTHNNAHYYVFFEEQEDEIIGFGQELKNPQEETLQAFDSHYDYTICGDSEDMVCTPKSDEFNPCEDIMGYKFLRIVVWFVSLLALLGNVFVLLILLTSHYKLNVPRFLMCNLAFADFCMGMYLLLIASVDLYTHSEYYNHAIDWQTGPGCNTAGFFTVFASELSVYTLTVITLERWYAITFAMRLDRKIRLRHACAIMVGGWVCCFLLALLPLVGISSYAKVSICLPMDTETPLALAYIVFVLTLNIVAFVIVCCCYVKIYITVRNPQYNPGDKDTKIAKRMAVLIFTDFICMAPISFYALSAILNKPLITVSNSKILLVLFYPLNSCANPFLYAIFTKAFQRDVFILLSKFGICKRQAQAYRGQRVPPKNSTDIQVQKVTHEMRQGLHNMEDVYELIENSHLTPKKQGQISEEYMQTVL
Sequence of Thyrotropin-releasing hormone receptor (Homo sapiens) (P34981 whole entry, looked up): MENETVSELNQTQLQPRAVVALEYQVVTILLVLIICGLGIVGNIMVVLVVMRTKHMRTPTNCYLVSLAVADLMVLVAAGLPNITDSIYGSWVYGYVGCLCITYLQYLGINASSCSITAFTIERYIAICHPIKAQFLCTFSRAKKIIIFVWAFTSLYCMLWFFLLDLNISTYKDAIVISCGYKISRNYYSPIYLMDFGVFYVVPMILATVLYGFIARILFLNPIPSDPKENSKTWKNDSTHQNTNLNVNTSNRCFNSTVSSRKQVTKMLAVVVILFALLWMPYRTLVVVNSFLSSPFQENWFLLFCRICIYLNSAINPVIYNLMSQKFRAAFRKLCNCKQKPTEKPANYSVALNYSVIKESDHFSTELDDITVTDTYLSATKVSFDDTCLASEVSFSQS
Sequence of Progesterone receptor (Homo sapiens) (P06401 whole entry, looked up): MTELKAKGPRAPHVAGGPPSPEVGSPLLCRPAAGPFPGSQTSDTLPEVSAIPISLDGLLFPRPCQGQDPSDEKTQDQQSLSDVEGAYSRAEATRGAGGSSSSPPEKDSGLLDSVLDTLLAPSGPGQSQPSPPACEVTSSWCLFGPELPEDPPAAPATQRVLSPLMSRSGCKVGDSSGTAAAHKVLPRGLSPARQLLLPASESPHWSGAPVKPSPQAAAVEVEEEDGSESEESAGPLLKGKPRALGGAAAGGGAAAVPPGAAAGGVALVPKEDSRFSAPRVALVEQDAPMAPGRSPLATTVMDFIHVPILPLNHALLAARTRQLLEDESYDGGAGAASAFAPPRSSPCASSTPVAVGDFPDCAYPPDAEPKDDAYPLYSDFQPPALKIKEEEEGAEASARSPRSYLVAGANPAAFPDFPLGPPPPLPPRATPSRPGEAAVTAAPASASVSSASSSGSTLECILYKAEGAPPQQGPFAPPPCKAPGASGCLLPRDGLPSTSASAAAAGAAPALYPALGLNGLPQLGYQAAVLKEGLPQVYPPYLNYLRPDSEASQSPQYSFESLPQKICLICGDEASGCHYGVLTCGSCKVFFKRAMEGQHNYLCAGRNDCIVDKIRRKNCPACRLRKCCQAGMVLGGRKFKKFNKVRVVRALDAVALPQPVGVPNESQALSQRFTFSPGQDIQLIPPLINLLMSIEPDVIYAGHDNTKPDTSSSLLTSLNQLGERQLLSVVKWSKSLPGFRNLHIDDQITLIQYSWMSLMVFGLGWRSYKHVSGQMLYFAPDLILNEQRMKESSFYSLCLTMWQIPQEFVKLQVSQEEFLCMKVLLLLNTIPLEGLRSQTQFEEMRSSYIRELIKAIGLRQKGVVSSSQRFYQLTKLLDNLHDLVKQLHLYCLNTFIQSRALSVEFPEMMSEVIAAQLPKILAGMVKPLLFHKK
Sequence of Androgen receptor (Homo sapiens) (P10275 whole entry, looked up): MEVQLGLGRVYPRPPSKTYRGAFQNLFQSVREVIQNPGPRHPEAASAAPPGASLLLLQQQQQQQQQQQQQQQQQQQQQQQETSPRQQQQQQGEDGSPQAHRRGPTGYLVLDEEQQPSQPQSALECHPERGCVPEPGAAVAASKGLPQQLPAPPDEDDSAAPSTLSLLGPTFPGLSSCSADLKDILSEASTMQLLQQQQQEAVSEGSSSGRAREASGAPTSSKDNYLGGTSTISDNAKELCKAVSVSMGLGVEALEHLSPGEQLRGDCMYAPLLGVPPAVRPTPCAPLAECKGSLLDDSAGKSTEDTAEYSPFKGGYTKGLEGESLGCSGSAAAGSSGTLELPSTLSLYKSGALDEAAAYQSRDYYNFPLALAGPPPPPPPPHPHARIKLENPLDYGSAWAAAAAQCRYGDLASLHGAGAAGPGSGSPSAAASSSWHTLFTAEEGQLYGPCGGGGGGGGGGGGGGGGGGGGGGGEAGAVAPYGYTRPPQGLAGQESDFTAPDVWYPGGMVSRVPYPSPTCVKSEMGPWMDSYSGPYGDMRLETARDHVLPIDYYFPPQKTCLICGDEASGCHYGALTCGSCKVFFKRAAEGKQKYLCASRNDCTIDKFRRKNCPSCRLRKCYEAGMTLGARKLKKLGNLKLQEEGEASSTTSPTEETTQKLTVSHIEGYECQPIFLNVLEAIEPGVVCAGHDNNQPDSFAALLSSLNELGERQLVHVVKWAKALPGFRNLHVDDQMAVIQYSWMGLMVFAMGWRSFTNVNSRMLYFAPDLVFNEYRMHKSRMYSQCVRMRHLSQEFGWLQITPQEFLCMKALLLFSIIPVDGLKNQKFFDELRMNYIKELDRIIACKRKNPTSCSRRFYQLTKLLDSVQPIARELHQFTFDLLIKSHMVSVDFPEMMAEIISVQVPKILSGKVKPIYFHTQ

On to `CCCCC=O`, for which the Potency entry in test [1], in test [2], in test [3], in [4], in [5] and in test [7] was “inactive” throughout. Besides, the Potency entry in test [9], in test [10] and in test [11] was “inactive” throughout. For the same compound, the call in [6], in test [8], in test [12], in test [13], in test [14] and in [15] was inactive.
`CSc1nc(NC2CC2)nc(NC(C)(C)C)n1`: the Potency entry in [1], in [3], in test [4], in test [5], in test [11] and in test [16] was “inactive” each time. Besides, the Potency in test [2] is 1.54 µM (active); in test [10], 61.1 µM (active). For the same compound, the outcome in test [8], in [12], in test [13] and in [14] was inactive.
With `Oc1ccc2c(c1)OC[C@@H](N1CCC(O)(c3ccc(F)cc3)CC1)[C@H]2O`, the outcome in [17], in test [6], in test [8], in test [12], in [14] and in test [15] was inactive. For the same compound, the Potency result in test [18], in [3], in test [4], in [5], in test [7] and in test [9] was “inactive” each time. For the same compound, the Potency entry in test [11] and in test [16] was “inactive” in each case. Moreover, the Potency in test [19] is 0.668 µM (active); in test [10], 10.6 µM (active).
Turning to `O=[N+]([O-])c1ccc(CCO)cc1`, the Potency result in test [1], in [3], in test [4], in test [5], in [19] and in test [7] was “inactive” in each case. Besides, the Potency result in test [9], in [10] and in [16] was “inactive” each time. For the same compound, the result in [8], in test [13], in test [14] and in [15] was inactive.
For the compound `c1ccc(SCCSc2ccccc2)cc1`, the Potency entry in [2], in [18], in [3], in test [4], in test [20] and in test [5] was “inactive” in each case. Moreover, the Potency result in test [9], in test [11] and in test [16] was “inactive” in each case. Besides, the outcome in test [17], in test [6], in test [8], in test [12], in [14] and in test [15] was inactive.
As to `Nc1ncnc2c1ncn2Cc1c(F)cccc1Cl`, the Potency entry in test [1], in [3], in test [4], in [5], in test [19] and in [7] was “inactive” each time. Further, the Potency entry in test [9], in test [10], in [11] and in [16] was “inactive” in each case. For the same compound, the compound was called inactive in [6], in [8], in test [12], in test [13], in test [14] and in [15].
For the compound `CCOC(=O)Nc1ccc2c(c1)N(C(=O)CCN1CCOCC1)c1ccccc1S2`, the Potency result in test [1], in test [18], in [3], in [4], in test [20] and in [5] was “inactive” in each case. The Potency result in [19], in [7], in test [9] and in [16] was “inactive” each time. In addition, the compound was classed as inactive in test [17], in [6], in test [8], in test [12], in test [13] and in [14].
In the case of `C(=C(c1ccccc1)c1ccccc1)c1ccccc1`, the Potency entry in [1], in [3], in test [5] and in test [9] was “inactive” throughout. Also, the outcome in [17], in [12], in test [13], in [14] and in [15] was inactive. Further, the Potency in test [18] was 1.54 µM (active); in test [19] it was 17.2 µM (active); in test [10], 12.2 µM (active).
As for `C=CCOc1nc(OCC=C)nc(OCC=C)n1`, the Potency entry in test [1], in test [18], in test [3], in test [4], in test [5] and in test [7] was “inactive” in each case. Moreover, the Potency entry in test [9], in [10], in [11] and in [16] was “inactive” each time. The compound was classed as inactive in test [17], in test [6], in [8], in test [12], in test [13] and in test [14]. The compound was classed as inactive in test [15].
